Inconclusive results are not listed. Calls of active or inactive are those of the source. Calls come from the whole dose curve; as a rule, active = well fitted inhibition curve with a large enough effect; inconclusive = small, poorly fitted or top-dose-only effect; inactive = flat fitted curve, though single readings scatter.
Target: Aldehyde dehydrogenase, mitochondrial (Homo sapiens) (UniProt P05091)
Test: qHTS for Inhibitors of the Aldehyde Dehydrogenase Family (ALDH2) Primary screen (AID 2061308);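 note: plate controls were vehicle for no effect and reference inhibitor for full effect; nearly all actives have a fitted effect of over 55% in size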
Details: ALDH2 enzyme inhibition qHTS, 1536-well; series mostly up to 56 µM; activity change, negative = inhibition: at the top concentration

| SMILES | activity change, negative = inhibition |
| --- | --- |
| CCC1CC2C(C)=CC3CCCCC3C2(C)C2(OC(=O)C(C)(O)OC2=O)O1 (stereo not given) | -0.254% (inactive) |
| C=C1C(=O)O[C@H]2[C@H]1[C@@H](OC(=O)C(C)CO)C[C@@]1(C)[C@H](O)CCC(=O)[C@H]21 (stereo not given in full) | 6.5% (inactive) |
| C[C@@H]1CC[C@]2(C(=O)O)CC[C@]3(C)C(=CCC4[C@]5(C)C(CC[C@]43C)C(C)(C)[C@@H](O)[C@H](O)[C@@H]5O)C2[C@]1(C)O (stereo not given in full) | 3.98% [at 28 µM] (inactive) |
| C/C=C(\C)C(=O)OC[C@H]1O[C@@H](O[C@H]2[C@@H](O[C@H]3O[C@H](COC(=O)/C(C)=C/C)[C@@H](O)[C@H](O)[C@H]3O[C@@H]3O[C@H](COC(=O)/C(C)=C/C)[C@@H](O)[C@H](OC(=O)/C(C)=C/C)[C@H]3O)O[C@H](COC(=O)/C(C)=C/C)[C@@H](O)[C@@H]2O)[C@H](O)[C@@H](O)[C@@H]1O | 1.93% [at 16.9 µM] (inactive) |
| Nc1nc2c(ncn2CCC(CO)CO)c(=O)[nH]1 | 12% (inactive) |
| CC1=C(C)C(=O)OC(C(C)C2CCC3C4CC=C5CC(OC6OC(COC7OC(CO)C(O)C(O)C7O)C(O)C(O)C6O)CC(O)C5(C)C4CCC23C)C1 (stereo not given) | 10.6% [at 16.9 µM] (inactive) |
| CC1CCCC[C@H]2C(=O)C=C[C@H](O)[C@@H]2CC(=O)O1 (stereo not given in full) | -4.22% (inactive) |
| C=C1CC[C@@H]2[C@](C)(CO[C@@H]3O[C@H](CO)[C@@H](O)[C@H](O)[C@H]3O)[C@H](O)CC[C@@]2(C)[C@@H]1C/C=C1/C(=O)OC[C@H]1O | 15.5% [at 28 µM] (inactive) |
| C[C@@H](Cc1cc2c(c(C(N)=O)c1)N(CCCO)CC2)NCCOc1ccccc1OCC(F)(F)F | 2.49% (inactive) |
| C=C1[C@H](OC(C)=O)[C@H]2[C@@H](OC(C)=O)[C@](C)(OC(C)=O)C[C@]2(OC(C)=O)C(=O)[C@H](C)/C=C/C(C)(C)C(=O)[C@H](OC(=O)C(C)C)[C@H]1OC(C)=O | -6.18% [at 16.9 µM] (inactive) |
| C=C1C(=O)OC2CC(C)=C(C(C)CCCO[C@@H]3O[C@H](CO)[C@@H](O)[C@H](O)[C@H]3O)C(O)C12 (stereo not given in full) | 1.22% [at 28 µM] (inactive) |
| CC1(C)CC[C@]2(C(=O)O[C@@H]3O[C@H](CO[C@@H]4O[C@H](CO)[C@@H](O)[C@H](O)[C@H]4O)[C@@H](O)[C@H](O[C@@H]4O[C@H](CO)[C@@H](O)[C@H](O)[C@H]4O)[C@H]3O)CC[C@]3(C)C(=CCC4[C@@]5(C)CC[C@H](O[C@@H]6OC[C@@H](O)[C@H](O)[C@H]6O)[C@@](C)(C(=O)O)C5CC[C@]43C)[C@@H]2C1 (stereo not given in full) | 1.93% [at 16.9 µM] (inactive) |
| O=C(/C=C/c1ccc(O)cc1)N[C@@H](Cc1ccc(O)cc1)C(=O)O | 6.46% (inactive) |
| CC(C)/C=C1\NC(=O)C(C(C)C)n2c1nc1c(c2=O)C=CC=CO1 (stereo not given) | -13.6% (inactive) |
| CNC(=O)[C@H]1O[C@@H](n2cnc3c(NCc4ccc(N)c(I)c4)ncnc32)[C@H](O)[C@@H]1O | 0.813% [at 11.2 µM] (inactive) |
| C[C@@H]1CCCN1CCc1cc2cc(-c3ccc(C#N)cc3)ccc2o1 | 12.6% (inactive) |
| C=C[C@@]12COC(=O)C(=C)[C@@H]1[C@@H](O)[C@H](C(=C)C(=O)OC)[C@@H](O)C2 | 9.16% (inactive) |
| CC(=O)O[C@@H]1[C@H]2[C@@H](OC(=O)c3ccccc3)[C@@H](C)C[C@]2(O)[C@H](OC(C)=O)[C@@]2(C)[C@@H]3CC(C)(C)C(=O)[C@]3(OC(C)=O)C[C@@]12C | 6.94% [at 16.9 µM] (inactive) |
| CC[C@@H](C)[C@@H]1OC2(C=C[C@H]1C)C[C@@H]1C[C@H](C/C=C(\C)[C@H](O[C@H]3C[C@H](OC)[C@H](O[C@H]4C[C@H](OC)[C@H](NC(C)=O)[C@H](C)O4)[C@H](C)O3)[C@H](C)/C=C/C=C3\CO[C@H]4[C@H](O)C(C)=C[C@@H](C(=O)O1)[C@@]34O)O2 (stereo not given in full) | 0.859% (inactive) |
| CC1(C)Oc2ncnc(N)c2N=C1c1ccc(C2CCC(CC(=O)O)CC2)cc1 (stereo not given) | 14.9% (inactive) |

| SMILES | activity change, negative = inhibition |
| --- | --- |
| COC(=O)C[C@H]1C(C)(C)[C@H](OC(C)=O)C2CC3=C4CC(=O)O[C@@H](c5ccoc5)[C@]4(C)CCC3[C@@]1(C)C2=O (stereo not given in full) | 7.11% [at 28 µM] (inactive) |
| CN(C)C(=O)CNC(=O)Cc1ccccc1 | -0.99% (inactive) |
| CN1CCc2cc3c(cc2C(=O)Cc2cc4c(cc2C1)OCO4)OCO3 | -2.64% (inactive) |
| CC(C)(O)C(=O)N1CCN(c2ccc(C(F)(F)F)c(C3=C(c4c[nH]c5ccccc45)C(=O)NC3=O)c2)CC1 | 3.45% (inactive) |
| CC1(C)[C@@H](O)CC[C@]2(C)[C@H]3CC=C4[C@@H]5C[C@](C)(C(=O)O)CC[C@]5(C)CC[C@@]4(C)[C@]3(C)CC[C@@H]12 | 2.25% (inactive) |
| CC(=O)OC[C@]12[C@H](OC(C)=O)[C@H](OC(=O)c3ccccc3)[C@@H]3[C@@H](OC(C)=O)[C@]1(OC3(C)C)[C@H](C)C[C@H](OC(C)=O)[C@@H]2OC(=O)c1ccccc1 | 14.5% [at 16.9 µM] (inactive) |
| C=CC(C)(O)CC/C=C(\C)C(=O)OC1CC2(C(=O)O)CCC3(C)C(=CCC4C5(C)CCC(OC6OC(COC7OCC(O)C(O)C7O)C(O)C(OC7OCC(O)C(O)C7O)C6OC6OC(CO)C(O)C(O)C6OC6OCC(O)C(O)C6O)C(C)(C)C5CCC43C)C2CC1(C)C (stereo not given) | 3.26% [at 11.2 µM] (inactive) |
| O=C(/C=C/c1ccc(O)cc1)OC[C@H]1O[C@@H](O/C(=C\c2ccccc2)C(=O)O)[C@H](O)[C@@H](O)[C@@H]1O | 3.04% [at 28 µM] (inactive) |
| COc1cc(-c2cc(-c3cccc(O)c3)cnc2N)cc(OC)c1OC | 15% (inactive) |
| COc1ccc(CCO[C@@H]2O[C@H](CO[C@@H]3OC[C@H](O)[C@H](O)[C@H]3O)[C@@H](O)[C@H](O)[C@H]2O)cc1 | 15.7% [at 28 µM] (inactive) |
| C=C1CC2[C@]3(C)C(=C(O)C(=O)[C@@]2(C)[C@]2(C(=O)OC)C(=O)C(C)OC(=O)[C@@]12C)C(C)(C)C(=O)CC3O (stereo not given in full) | 3.62% [at 28 µM] (inactive) |
| C=C1/C(=C/C=C2\CCC[C@]3(C)[C@@H]([C@H](C)CC[C@@H](O)C(C)(C)O)CC[C@@H]23)C[C@@H](O)C[C@@H]1O | 1.24% (inactive) |
| COc1cc2c(c(OC)c1O)C(c1ccc(O)cc1)C1C(=O)OC3C(COC(=O)C1=C2)OC(CO)(OC1OC(COC(=O)/C=C/c2ccc(OC4OC(C)C(O)C(O)C4O)cc2)C(O)C(O)C1O)C3O (stereo not given) | -4.25% [at 16.9 µM] (inactive) |
| COc1cc(/C=C/C(=O)O[C@@H]2C[C@](O)(C(=O)O)C[C@@H](O)[C@H]2O)ccc1O | -6.86% (inactive) |
| CCCO[C@@H]1O[C@H](CO)[C@@H](O)[C@H](O)[C@H]1O[C@@H]1OC[C@@H](O)[C@H](O)[C@H]1O | -1.59% (inactive) |
| CC1=CC(=O)CC(C)(CO)C1(O)/C=C/C(C)O[C@@H]1O[C@H](CO)[C@@H](O)[C@H](O)[C@H]1O (stereo not given in full) | -3.28% [at 28 µM] (inactive) |
| C=CC(C)(O)CCC1C(C)(O)CCC2C(C)(C)CCCC21C (stereo not given) | 15.2% (inactive) |
| Cc1ccc(Cc2c(C)nc3nc(SCC(=O)NCCN4CCNCC4)nn3c2C)cc1 | -0.392% (inactive) |
| COc1cc2c(c(OC)c1CC=C(C)C)C[C@H](c1ccc(O)cc1O)CO2 | -2.11% (inactive) |
| CC1(C)CC[C@]2(C(=O)O[C@@H]3O[C@H](CO)[C@@H](O)[C@H](O)[C@H]3O)CC[C@]3(C)C(=CCC4[C@@]5(C)C[C@@H](O)[C@H](O)[C@](C)(C(=O)O)C5CC[C@]43C)C2C1O (stereo not given in full) | -0.0832% [at 16.9 µM] (inactive) |

Reference: PubChem BioAssay (NCATS)
